D2 PAM-1: potentiates the human D2 dopamine receptor allosterically | DiscoveRx D2 beta-arrestin cells, luminescence, 90 min; 100% = 57 uM dopamine signal | 360,000 tested, 0.23% active | P14416 | potentiation, % (concentration not given with the values) | AID 624464; in the data active = potentiation above about 50%; inconclusive = mostly about 30% to 49%
Target sequence (P14416 whole entry, looked up): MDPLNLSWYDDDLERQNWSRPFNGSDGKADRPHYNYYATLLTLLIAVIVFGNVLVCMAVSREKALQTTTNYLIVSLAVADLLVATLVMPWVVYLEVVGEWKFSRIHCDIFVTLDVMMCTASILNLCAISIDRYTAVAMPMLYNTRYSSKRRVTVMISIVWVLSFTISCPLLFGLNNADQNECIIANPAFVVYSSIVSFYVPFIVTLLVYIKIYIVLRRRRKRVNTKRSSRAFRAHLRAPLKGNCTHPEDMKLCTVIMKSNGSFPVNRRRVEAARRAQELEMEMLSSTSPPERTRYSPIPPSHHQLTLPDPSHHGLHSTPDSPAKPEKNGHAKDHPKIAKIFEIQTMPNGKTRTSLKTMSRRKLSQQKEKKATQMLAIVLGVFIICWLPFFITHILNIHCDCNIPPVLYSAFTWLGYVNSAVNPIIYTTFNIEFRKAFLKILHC
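D2 cells co-treated with compound plus 50 nM dopamine (EC20) for 90 min at 37 deg C to detect potentiation. Beta-arrestin recruitment was read as enzyme-fragment luminescence after 1 h at ambient temperature. Full response was set by 57 uM dopamine.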
D2 antag: antagonizes the human D2 dopamine receptor. P14416. HEK293 TREx D2 cells, calcium flux, dopamine EC80. inhibition, % at 10 µM. 340,000 tested, 2% active. AID 485344; in the data active = inhibition above about 30%; inactive = below that, where a call was filed; note: 0% is about no effect
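Compounds are added to dye-loaded, induced HEK293 T-REx cells coupled to calcium release via D2; after a 3 min kinetic read an EC80 dopamine stimulus is given and fluorescence is recorded for 3 more min.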
D2 ag-1: human D2 receptor agonism in beta-arrestin assay; P14416; DiscoveRx PathHunter D2 beta-arrestin, luminescence, 90 min; 100% = 57 uM dopamine signal; activation, % (concentration not given with the values); 360,000 tested, 0.084% active; AID 624465; in the data active = activation above about 40%; inconclusive = between about 15% and that limit
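Agonist mode: compounds alone added to overnight-plated D2 PathHunter cells for 90 min at 37 C, with 57 uM final dopamine (EC100) defining full response. Beta-arrestin recruitment detected by chemiluminescent reagent, read after 1 h at ambient temperature.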
D2 PAM-2: positively modulates the human D2 dopamine receptor allosterically; 340,000 tested, 0.34% active; potentiation, % at 10 µM; HEK293 T-REx D2, calcium flux, EC20 dopamine potentiation; AID 485347;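 active = potentiation over 3 SD above the plate norm, cut at about 30% in these data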; note: 0% is about no effect
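Calcium flux readout, no-wash dye, 1 read/s. Inducible HEK293 Trex D2 line, overnight 30 C. Compound alone 180 s (agonist flags), then EC20 dopamine, another 180 s to score potentiation.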
D2 ag-2: D2 dopamine receptor (human) agonism; HEK293 T-REx D2 cells, calcium flux agonist mode; activation, % at 2 µM; 340,000 tested, 0.53% active; AID 485358;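 active = activation over 3 SD above normal in the single-dose calcium agonist read, cut at about 30% in these data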; note: 0% is about no effect
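Tetracycline-induced HEK293 T-REx cells with force-coupled D2 receptor, plated overnight at 30 C, loaded with no-wash calcium dye. After a 10 s baseline, compound was pin-added and calcium flux read kinetically for 180 s; calcium rises flagged agonists.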
Numbers without * were called inactive; ? = inconclusive; · = not tested or not shown. Only some compounds are listed: those with a hit (about 2.4% of all), similar ones and a draw of the others.

SMILES	D2 PAM-1	D2 antag	D2 ag-1	D2 PAM-2	D2 ag-2
CC1CCC(Nc2nc3c(-c4cccc(C(F)(F)F)c4)nnn3c3ccccc23)CC1 (centres undefined)	·	·	·	21	·
CCN(CC)CCNC(=O)c1cc2cc(Br)ccc2s1	-15	50*	0	-5	-1
CSCCC(NC(=O)c1ccccc1)C(=O)NCc1ccc(S(N)(=O)=O)cc1 (centres undefined)	0	31*	2	-8	1
Clc1ccc(-c2ccc(/C=N/Nc3nncc(-c4ccccc4)n3)o2)cc1	-7	-6	-3	-3	0
O=C(C1CC1)N1CCc2cc(Br)cc(S(=O)(=O)N3CCCCCC3)c21	-6	-13	-1	10	1
COCCCNC(=O)Cn1ncc2ccsc2c1=O	0	30*	-3	0	0
Cc1ccc(/C=C/C(=O)Nc2ncc(C)s2)o1	25	-4	10	8	0
Cc1cccc(NS(=O)(=O)Cc2ccccc2)n1	-2	-30	-1	-6	0
O=C(CCC1N=C2c3ccccc3N=C(SCC(=O)Nc3ccccc3F)N2C1=O)NCc1ccco1 (centres undefined)	·	·	·	-1	·
OC(C#CCCN1CCCCC1)(c1ccccc1)c1ccccc1	-11	33*	0	-31	2
CCn1c(=O)c([N+](=O)[O-])c(NCCN(C)C)c2ccccc21	-15	59*	5	-21	0
C=CCNCCOCCSc1ccc(Cl)cc1	-28	32*	6	-20	0
COc1ccccc1N1CCN(Cc2nc(-c3ccc(F)cc3)oc2C)CC1	-14	80*	-4	-30	2
COc1cccc(NC(=O)Cn2c(CCC(=O)O)ccc2-c2ccccc2)c1	-6	4	-4	34*	1
CCOC(=O)N1CCC(N2CCCC(C(=O)c3cccc(OC(C)C)c3)C2)CC1 (centres undefined)	-5	18	-1	12	-2
Cc1sc(NC(=O)c2cccs2)c(C(=O)OC(C)C)c1C	-2	31*	-6	-5	1
Cc1c(Cl)cccc1NC(=O)c1cnc2sc(N3CCOCC3)nn2c1=O	·	·	·	12	0
CCn1cc(C(=O)OCc2ccc(F)cc2)c(=O)c2ccc(C)nc21	-15	-18	2	35*	-1
Cc1cc(C)n(-c2nc(C)nc(NCc3ccccc3)n2)n1	-43	7	-4	1	3
CC(C)OP(=O)(OC(C)C)C(Nc1cccc(C(=O)O)c1)c1ccccc1 (centres undefined)	-2	3	0	-11	0
CCOc1ccc2ccccc2c1/C=N\NC(=O)OC	-20	-1	0	-3	-1
N#CCC(=N)N1CCN(c2cccc(Cl)c2)CC1	-22	63*	0	-15	1
COc1ccc(-c2nnc(SCC(=O)NC3CCCC3)nc2-c2ccc(OC)c(OC)c2)cc1OC	·	·	·	7	0
COc1cc(NC(=O)N2CCC(CN3CCOCC3)CC2)cc(OC)c1OC	·	·	·	·	1
COc1ccc(N2CCN(C(=O)CSc3nnnn3C3CC3)CC2)cc1	-2	32*	-1	-15	1
SMILES	D2 PAM-1	D2 antag	D2 ag-1	D2 PAM-2	D2 ag-2
COc1ccccc1CCNC(=O)Cc1ccc(NC(=O)N2CCSc3ncccc32)cc1	·	·	·	-2	0
COC(=O)/C(C#N)=C1/SC=C(C)N1c1ccccc1	-17	·	-3	34*	·
CCC(Cc1ccccc1)NC(=O)CN(C)S(=O)(=O)c1ccc2c(c1)c(=O)n(C)c(=O)n2C (centres undefined)	-7	23	-1	52*	0
COc1ccc(C)cc1NC(=O)CN1CCN(c2ccccc2F)CC1	-14	-9	0	-25	0
O=S(=O)(c1ccc(Cl)cc1)N1CCCC(c2nc(-c3ccc(F)cc3)no2)C1 (centres undefined)	-1	51*	0	-3	0
CCCN(CCC)CCCNC(=O)c1ccc2c(c1)N(CC)C(=O)c1ccccc1S2=O (centres undefined)	-6	107*	-1	-22	0
CCCNC(=O)COC(=O)c1ccc(N2CCCC2)c([N+](=O)[O-])c1	3	-8	0	0	1
CCOC(=O)N1CC=C2C(C#N)=C(N)C(C#N)(C#N)[C@H](c3cccs3)C2C1 (some centres undefined)	-5	-18	-4	72*	0
Cc1ccc2sc(NC(=O)C3CC3)nc2c1C	-8	7	-1	36*	0
CCCCCCCC/C=C\CCCCCCCC(=O)NCCO	-7	12	-3	4	1
Cc1ccc(N2CCN(C(=O)c3cn(C)c4ccc(S(=O)(=O)N5CCCC5)cc4c3=O)CC2C)cc1 (centres undefined)	·	·	·	14	1
Cc1ccsc1/C=N/NC(=O)c1cccs1	-11	2	-1	7	1
CCCn1ccc2c(OCC(=O)Nc3ccccc3C(=O)OCC)cccc2c1=O	·	·	·	12	1
O=C1N[C@@H](Cc2ccccc2)C(=O)N2CCCC12 (some centres undefined)	-6	·	-3	·	·
COc1ccc2c(c1O)C(=O)c1ccccc1C2=O	·	4	·	-6	0
CC(C)CC(NC(N)=O)C(=O)NCc1ccccc1Cl (centres undefined)	-4	4	1	38*	0
COc1ccc(-c2nc(CSCC(=O)N3CCN(C)CC3)c(C)o2)cc1OC	-1	40*	-3	-2	1
CC(C)=N/N=c1\scc(C)n1Cc1ccco1	7	40*	2	8	1
COc1cc(/C=C/C(=O)c2ccc3c(c2)OCO3)cc(Cl)c1O	-8	35*	-6	-5	78*
Oc1ccc(Cl)cc1C=Nc1ccccc1Br	-5	18	-4	1	1
CCn1c(=O)cc(OCC(=O)N2CCN(c3ccc(C)cc3)C(C)C2)c2ccccc21 (centres undefined)	·	·	·	2	0
O=C(CN1CCCCCC1)Nc1ccc(Br)cn1	-3	41*	-5	12	-1
Cc1ccc(C(=O)NC(C)C(c2cccs2)N2CCCC2)s1 (centres undefined)	-19	-4	7	33*	0
CCOC(=O)c1c(NC(=O)C[n+]2ccccc2)sc2c1CCCC2	-39	46*	-4	-22	0
c1ccc(-c2ccccc2OCCOCCN2CCCCC2)cc1	-26	87*	-6	-25	0
O=C(c1cc(-c2ccccc2)on1)N1CCN(c2ccccc2)CC1	-7	4	5	4	0
O=C(Nc1nccs1)C1CC(=O)N(Cc2ccco2)C1 (centres undefined)	9	-17	-4	46*	1
CCN(C(=O)c1cc(S(=O)(=O)N2CCc3ccccc32)cn1C)c1cccc(C)c1	·	·	·	-5	1
Cn1nc(C(=O)Nc2ccc(Br)cc2)cc1C(=O)Nc1ccc(Br)cc1	-12	38*	-5	4	0
Cc1nc2ccc(-c3nc4ccccc4o3)cc2[nH]1	0	-10	-1	-2	1

Screening data: PubChem, National Center for Advancing Translational Sciences (NCATS)
